The record followed here is the supplement of paper PMC6555819.

The test system of this test is VDR:RXRa (NR concentration 270 nM, RXRa partner concentration 90 nM). In words: PBM binding z-score (relative to random genomic background probes); higher = stronger binding; sequences stand for … in GC…GCGATTGACAGCGTAGAATGAAGG
How it is done:
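Protein-binding microarray (Agilent 4x180K custom design, double-stranded 60-nt probes: 5' GC cap, 34-nt variable region, 24-nt constant primer region; full probe sequence given). Purified or IVT nuclear receptor:RXRα heterodimers (3:1 NR:RXRα, mostly 270:90 nM) or homodimers were incubated for 1 h in PBS with 2% milk and no ligand, then detected with Alexa488 antibodies. Fluorescence from o1-orientation probes (~5 replicates averaged) was converted to z-scores against 500 random hg19 background probes. Variable regions are seed direct-repeat (DR0–DR5) sites, all their single-nucleotide variants and half-site ablations.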
CGAACGAGGGCATGGGTTGATAGCAAATGCCGAT showed a PBM binding z-score of 1.45. For the sequence AGAATGAGGTTACCTAAGATCAGGGAAACGCTTG, the PBM binding z-score came to 1.47. The sequence CCTCGGAGGACAGTAGGTCAGAGCTGTCCGCTTT returned a PBM binding z-score of -0.11.

TCATATAGGTAAGTGCTAGGTGAAAGTCCGATCT had a PBM binding z-score of 0.679.

CGTCCAAGGTCAATGCTGGGTCAGTGAAAGCATT returned a PBM binding z-score of 4.79.

Turning to GCGATTGGGGCAAAGCAGGTTACCATAAGGTTGG, the PBM binding z-score was determined as 0.27. The figure for CCTGCAAGGTCAATGGTCAGCTAAAGCAGCTCGC is 3.76; for TCGTGTAGATCAACAGGAGGTTAAGAAAGATCGA it is 0.314. The figure for CGAACTAGGTCAGAACGGGACAGTGAAGGATGAT is 0.281; for TGAATGAGGTTAAAGATCGGGGAACGTGGCGTCG it is 1.61. For TAGCATAGGTCATGGGCCAGTATACCACGCGAAC the value was 3.33; for GCTCGGATGACAAGGTCAGAGCTTTGTCCGTAGA, 0.722. Take GCTATTAGTTGTAAGGGCAACCGAATGATTCTCG: the PBM binding z-score was 0.148. In turn, TCTGCTAGGTCAGTTTGTCAGCTAACGAGCTGCC yielded a PBM binding z-score of 0.205.

TCGAGTTGGTTAGTCGGGGCATTCAGCCAACATA had a PBM binding z-score of 0.43. In turn, GATACAGGGTCAAGGCCAGACTACGCGTATTGAT showed a PBM binding z-score of 4.28. For CCTACTGGGCAAAAGGTCATTGATTCCAATGCTC the value was 4.44; for CCGACTCGGGCAAAGGTTACCATACTCAGTACGA, 1.33. For CAAACTAAGTCACGAAAGGTCAAAGTCGAATGAC, the PBM binding z-score was found to be 5.34. Sequence CCACACAGGTGAAAGGTAACTCAGTCTGGTACGC came in with a PBM binding z-score of 1.05. CCAGACAGGTGAAAGGTACCTCAGTCTGGTACGC showed a PBM binding z-score of 0.0967. For the sequence TCATATAGGTAAATGTGAAAGTCGAACGATATGA, the PBM binding z-score is 0.491. The figure for TAGCCTAGGTCATGCAGGCCAGTATAGTGTCGGC is 3.25; for AGAACGAGGGCACGCTGAGTTCATAGCAGAGTAG it is 6.39; for CCTCGGAGGACAACAGGAGGTAAGAGCTGCCAGA it is -0.357. The figure for CGTCAAAGTTCAATGTAACGTAACAGAAAGCAGC is 3.74; for GCGAGCAGGCCATTTGGGTCACTCAATGACGGGC it is 0.881.

For the sequence GATACAGGGTCAAGGCCAGCGTACGCGTATTGAT, the PBM binding z-score is 3.89. The sequence CCCTACGGGTCACTGACAGGTTATAGCATTTGGA came in with a PBM binding z-score of 3.56.

Turning to TTACCAAGGTGAGCTGAGATCGTTGATCCAACTC, the PBM binding z-score was -0.473. For CTAGAAAGGTCGTGCTCAGGTGAGTATACCAAAC the value was 3.1. Consider TCATATAGGTAAATGCTAGGTGAAACTCCGATCT, for which the PBM binding z-score was determined as 0.855. The figure for TCTAGTTGGGCACGGAGGTCACACACGACGGGTA is 4.08; for TCAGACAGGTGGAGGTAACTCAGGTACGCAGTCG it is 0.574; for TCTAGTAGATCAGCAGGTTAAGAAAGCTGGCCAA it is 0.524. Sequence CGTCCAAGGTCAAGGACAGTGAAAGAGACTCGAA displayed a PBM binding z-score of 3.75. Sequence TCTTGTAAATCAATAGAGGTTAAGAAAGTGCGCT showed a PBM binding z-score of 1.98. The figure for CGTCCAAGGTCAAAGGTCGGTGAAGAGATGACGG is 5.32.

CCTACTGGGCCAAAGGTCATTTATTCCAATGCTC: the PBM binding z-score is 4.34. GCTGCTAGGTCAACTTATGGTCAGCTAAAGCTCG: the PBM binding z-score came to 2.04.
